The values below come from PubChem BioAssay (Tox21).

Inconclusive results are not listed. Calls of active or inactive are those of the source. Unless noted, calls come from the whole dose curve; as a rule, active = well fitted curve in the direction sought with a large enough effect in the repeat runs; inconclusive = weak or mixed curves; inactive = no such curve, though single readings can be large; an effect the other way counts as inactive or inconclusive.

The nature of test [1]: qHTS assay for small molecule agonists of the p53 signaling pathway (AID 651631; calls by dose curve; note: nearly all actives have a fitted effect of over 15% in size; note: potency is the fitted concentration of half-maximal effect). In outline: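 HCT-116 cells carrying a stable p53 response element–beta-lactamase reporter were plated, rested 5 h at 37 °C, then exposed to compound in DMSO for 16 h at 37 °C; reporter activity was read as FRET substrate fluorescence after 2 h at room temperature.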
On the technique in general: qHTS replaces the single test concentration by a dilution series.

Test [2] in a line: qHTS assay for small molecules that induce genotoxicity in human embryonic kidney cells expressing luciferase-tagged ATAD5 (AID 651632). Note: nearly all actives have a fitted effect of over 15% in size. In outline:
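Test compounds were delivered by pin tool onto HEK293T reporter cells (2,000/well) expressing ATAD5 fused to luciferase. After 16 hr at 37C, 5% CO2, Amplite was added for 30 min at room temperature and luminescence was measured.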

The nature of test [3]: qHTS assay for small molecule agonists of the p53 signaling pathway - cell viability (AID 651633; calls by dose curve; note: nearly all actives have a fitted effect of over 30% in size; note: potency is the fitted concentration of half-maximal effect). In outline: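 p53RE-bla cells, seeded at 4,000 per well and rested 5 h at 37 C/5% CO2, received compounds in DMSO for 16 h at 37 C. CellTiter-Glo was then added, and luminescence was read after 30 min at room temperature to gauge cytotoxicity.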
Test [4] is described as follows: qHTS assay for small molecules that induce genotoxicity in human embryonic kidney cells expressing luciferase-tagged ATAD5 - cell viability (AID 651634; calls by dose curve; note: nearly all actives have a fitted effect of over 25% in size; note: potency is the fitted concentration of half-maximal effect). In outline: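 Quantitative high-throughput format. HEK293T cells expressing ATAD5 fused to luciferase were plated at 2,000 cells/well and treated 15.5 hr with compound versus DMSO. Viability was determined by fluorescent live-cell protease substrate, 30 min at 37C.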

Test [5] in a line: qHTS assay for small molecule disruptors of the mitochondrial membrane potential - cell viability (AID 720634; calls by dose curve; note: nearly all actives have a fitted effect of over 20% in size; note: potency is the fitted concentration of half-maximal effect). In outline:
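Same-well counter-screen: following the MMP dye addition, CellTiter-Glo was added to 1 hr compound-treated HepG2 cells and luminescence read after 30 min at room temperature.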

Test [6] in a line: qHTS assay for small molecule disruptors of the mitochondrial membrane potential (AID 720635). Note: potency is the fitted concentration of half-maximal effect. The gist of the method: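 HepG2 cells (2,000/well) attached overnight at 37C, then took compound for 1 hr at 37C, 5% CO2. Mito-MPS dye was added for 30 min; fluorescence was read at 490/535 nm (monomers) and 540/590 nm (aggregates).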
A short description of test [7]: qHTS assay to test for compound auto fluorescence at 590 nm (red) in HepG2 cells (AID 720674). The gist of the method:
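Rose Bengal sodium served as the red fluorophore standard. HepG2 monolayers (overnight attachment, MEM with 10% FBS) were exposed to test compounds for 1 hr at 37 C and read at Ex 540/Em 590 nm.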

Test [8] can be described thus: qHTS assay to test for compound auto fluorescence at 535 nm (green) in HepG2 cells (AID 720675).
Test [9] in a line: qHTS assay to test for compound auto fluorescence at 460 nm (blue) in HEK293 cells (AID 720678). In outline:
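Measured: blue fluorescence (Ex 405/Em 460 nm) of compound-treated HEK293 cells, incubated overnight at 37C with 5% CO2 and scaled to triamterene equivalents.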

Test [10] is described as follows: qHTS assay to test for compound auto fluorescence at 590 nm (red) in HEK293 cells (AID 720679). The gist of the method:
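Using HEK293 cells at 2,000 per well, the screen added 23 nL of each compound after cell attachment and incubated overnight (37C, 5% CO2). The plate reader then captured red-label fluorescence, Ex/Em 540/590nm.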

For the compound `CCC(=O)OC(OP(=O)(CCCCc1ccccc1)CC(=O)N1C[C@H](C2CCCCC2)C[C@H]1C(=O)O)C(C)C` (some centres undefined), the Potency result in [1], in test [2], in test [3], in test [4], in [5] and in test [6] was “inactive” each time. In addition, the Potency entry in test [8] and in [9] was “inactive” in each case. The compound was called inactive in [7] and in test [10].

For the compound `O=C1CCC(c2ccccc2)(C2CCN(Cc3ccccc3)CC2)C(=O)N1` (centres undefined), the Potency entry in test [1], in [2], in test [3], in [4], in test [5] and in test [6] was “inactive” throughout. The Potency entry in test [8] and in [9] was “inactive” each time. Moreover, the outcome in [7] and in test [10] was inactive.

With `CC(C)C[C@H](NC(=O)[C@@H](COC(C)(C)C)NC(=O)[C@H](Cc1ccc(O)cc1)NC(=O)[C@H](CO)NC(=O)[C@H](Cc1c[nH]c2ccccc12)NC(=O)[C@H](Cc1cnc[nH]1)NC(=O)[C@@H]1CCC(=O)N1)C(=O)N[C@@H](CCCN=C(N)N)C(=O)N1CCC[C@H]1C(=O)NNC(N)=O`, the Potency result in test [1], in [2], in test [3], in test [4], in [5] and in [6] was “inactive” in each case. Also, the Potency result in test [8] and in [9] was “inactive” throughout. For the same compound, the result in test [7] and in test [10] was inactive.

In the case of `CO/N=C(\C(=O)N[C@@H]1C(=O)N2C(C(=O)O)=C(COC(C)=O)CS[C@H]12)c1csc(N)n1` (stereo in doubt), the Potency entry in [1], in test [2], in test [3], in test [4], in [5] and in test [6] was “inactive” in each case. The Potency result in test [8] and in [9] was “inactive” each time. Also, the result in [7] and in test [10] was inactive.

With `CCCCCCCCCCCCCCCCCCOCC(COP(=O)([O-])OCC[N+](C)(C)C)OC` (centres undefined), the Potency entry in test [1], in test [2], in test [3], in [4], in [5] and in test [6] was “inactive” in each case. The Potency result in [8] and in test [9] was “inactive” in each case. The compound was called inactive in test [7] and in [10].

In the case of `CC(C)(C)C(=O)OCC(=O)[C@H]1CC[C@H]2[C@@H]3CCC4=CC(=O)CC[C@]4(C)[C@H]3CC[C@]12C`, the Potency entry in test [1], in [2], in test [3], in [4], in test [5] and in [6] was “inactive” each time. The Potency entry in test [8] and in test [9] was “inactive” each time. In addition, the outcome in test [7] and in test [10] was inactive.

Consider `CC1(C)CCC(NC(=O)[C@@H](N)CCC(=O)O)CC1`, for which the Potency result in test [1], in test [2], in [3], in test [4], in test [5] and in [6] was “inactive” in each case. In addition, the Potency result in test [8] and in [9] was “inactive” each time. Moreover, the compound was classed as inactive in test [7] and in test [10].

As to `Cc1ccc(C(C)(C)c2ccc(C)cc2)cc1`, the Potency result in [1], in test [2], in test [3], in test [4], in [5] and in test [6] was “inactive” each time. Moreover, the Potency entry in [8] and in test [9] was “inactive” in each case. For the same compound, the outcome in test [7] and in test [10] was inactive.

Regarding `O=C(O)[C@@H]1C[C@H](CP(=O)(O)O)CCN1`, the Potency result in test [1], in test [2], in test [3], in test [4], in [5] and in test [6] was “inactive” throughout. Besides, the Potency entry in [8] and in test [9] was “inactive” each time. Also, the compound was called inactive in test [7] and in test [10].

In the case of `CN(Cc1ccccc1)Cc1ccccc1`, the Potency result in [1], in [2], in [3], in test [4], in test [5] and in [6] was “inactive” each time. Also, the Potency entry in test [8] and in test [9] was “inactive” each time. Further, the call in test [7] and in test [10] was inactive.

As to `C[C@@H]1O[C@@H](OC[C@H]2O[C@@H](Oc3c(-c4ccc(OCCO)c(OCCO)c4)oc4cc(OCCO)cc(O)c4c3=O)[C@H](O)[C@@H](O)[C@@H]2O)[C@H](O)[C@H](O)[C@H]1O`, the Potency entry in [1], in test [2], in test [3], in [4], in test [5] and in test [6] was “inactive” each time. Moreover, the Potency result in test [8] was “inactive”. The compound was classed as inactive in test [7] and in [10].

`CSCCC(N)C(=O)O` (centres undefined): the Potency entry in [1], in test [2], in test [3], in test [4], in [5] and in [6] was “inactive” each time. Moreover, the Potency entry in test [8] and in [9] was “inactive” each time. The compound was called inactive in [7] and in test [10].

In the case of `CC(C)(Oc1ccc(C2CCCc3ccccc32)cc1)C(=O)O` (centres undefined), the Potency result in test [1], in test [2], in test [3], in test [4], in [5] and in test [6] was “inactive” each time. Besides, the Potency entry in test [8] and in test [9] was “inactive” throughout. In addition, the result in test [7] and in [10] was inactive.

As to `C[S+](C)CCC(N)C(=O)O` (centres undefined), the Potency entry in test [1], in [2], in [3], in test [4], in test [5] and in test [6] was “inactive” in each case. In addition, the Potency result in test [8] and in [9] was “inactive” throughout. In addition, the compound was called inactive in [7] and in test [10].

As for `C[C@]12O[C@H](C[C@]1(O)CO)n1c3ccccc3c3c4c(c5c6ccccc6n2c5c31)CNC4=O`, the Potency in test [1] is 0.075 µM (active); in test [3], 0.944 µM (active); in [4], 4.73 µM (active); in test [6] it was 3.76 µM (active). For the same compound, the Potency entry in [2], in test [5], in [8] and in test [9] was “inactive” each time. Besides, the compound was called inactive in [7] and in [10].

Turning to `Cc1cn([C@H]2C[C@H](O)[C@@H](CO)O2)c(=O)[nH]c1=O`, the Potency entry in test [1], in test [2], in test [3], in [4], in test [5] and in test [6] was “inactive” each time. Besides, the Potency entry in test [8] and in test [9] was “inactive” in each case. Also, the compound was classed as inactive in test [7] and in test [10].

Turning to `NC(=O)[C@H]1O[C@@H](O)[C@H](O)[C@@H](O)[C@@H]1O`, the Potency entry in test [1], in test [2], in test [3], in [4], in test [5] and in test [6] was “inactive” each time. Also, the Potency result in test [8] and in test [9] was “inactive” throughout. The call in test [7] and in test [10] was inactive.

`COC1[C@@H](O[C@@H]2O[C@H](C)[C@@H](O[C@H]3C[C@@](C)(O)[C@H](OC(=O)CC(C)C)[C@H](C)O3)[C@H](N(C)C)[C@H]2O)[C@@H](CC=O)C[C@@H](C)[C@@H](O)/C=C/C=C/C[C@@H](C)OC(=O)C[C@H]1OC(C)=O` (some centres undefined): the Potency result in test [1], in [2], in test [3], in test [4], in [5] and in test [6] was “inactive” in each case. In addition, in [9], the Potency entry was “inactive”. For the same compound, the outcome in [7] and in [10] was inactive.

Regarding `N[C@@H](Cc1cnc[nH]1)C(=O)O`, the Potency result in test [1], in test [2], in test [3], in test [4], in test [5] and in test [8] was “inactive” throughout. For the same compound, the Potency entry in [9] is “inactive”. Also, the result in test [7] and in test [10] was inactive.

As to `O=C1c2ccccc2C(=O)C1c1ccc(F)cc1`, the Potency entry in [1], in test [2], in [3], in test [4], in test [5] and in test [6] was “inactive” each time. Besides, the Potency entry in test [8] and in [9] was “inactive” in each case. In addition, the result in test [10] was inactive.

For `CC1(C)S[C@@H]2[C@H](NC(=O)[C@H](N)c3ccc(O)cc3)C(=O)N2[C@H]1C(=O)O`, the Potency entry in test [1], in [2], in [3], in test [4], in test [5] and in [6] was “inactive” throughout. In addition, the outcome in test [7] and in test [10] was inactive.

With `CN1C(=O)C[C@@H](C(=O)N[C@@H](Cc2cnc[nH]2)C(=O)N2CCC[C@H]2C(N)=O)NC1=O`, the Potency entry in test [1], in test [2], in test [3], in test [4], in test [5] and in test [6] was “inactive” throughout. Moreover, the Potency entry in test [8] and in [9] was “inactive” each time. The compound was classed as inactive in test [10].

Take `CCCCCCCCOC(=O)c1cc(O)c(O)c(O)c1`: the Potency in [1] is 61.1 µM (active); in test [3] it was 54.5 µM (active); in test [5], 13.7 µM (active); in test [6], 6.11 µM (active). The Potency result in [2], in test [4] and in test [9] was “inactive” throughout. Besides, the compound was classed as inactive in [7] and in [10].

Regarding `CC[N+](CC)(CC)CCC(O)(c1ccccc1)C1CCCCC1` (centres undefined), the Potency result in test [1], in [2], in test [3], in [4], in test [5] and in test [6] was “inactive” throughout. Further, the Potency result in [8] and in test [9] was “inactive” each time. Moreover, the outcome in test [10] was inactive.

For `CCOC(=O)Cc1ccc(-c2ccccc2)cc1`, the Potency entry in test [1], in [2], in [3], in test [4], in test [5] and in test [6] was “inactive” in each case. For the same compound, the Potency result in test [9] was “inactive”. Besides, the result in test [7] and in [10] was inactive.

For `Cc1onc(-c2c(F)cccc2Cl)c1C(=O)N[C@@H]1C(=O)N2[C@@H]1SC(C)(C)[C@@H]2C(=O)O`, the Potency result in [1], in [2], in test [3], in [4], in test [5] and in test [6] was “inactive” in each case. For the same compound, the Potency entry in test [9] is “inactive”. For the same compound, the outcome in test [7] and in [10] was inactive.
